Six molecules from PubChem BioAssay (NCI) can be followed below.

SMILES strings stand for the structures. This is part of a sample that, as a whole, favours compounds with a hit. Of some 83,000 tested, about 20% had one in any assay.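 Each cell line was grown in a 96-well plate and treated with one concentration of compound for 48 hours. Values below 10 were considered active.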 Active and inactive are the calls of the source.

In this experiment the test system is M14 melanoma. Description: NCI-60 one-dose screen, 48 h (100 = growth as untreated, 0 = no growth, -100 = all killed). The following applies: 10 µM unless noted.
Turning to `O=C(NN1C(=O)/C(=C/C=C/c2ccc([N+](=O)[O-])o2)SC1=S)c1ccccc1O`, the growth was -81.3% (active).

In the case of `COc1ccc(-c2nc3cc(C)ccc3n2CC(=O)N=Nc2c(O)[nH]c3ccc(Cl)cc23)cc1`, the growth is -44.6% (active).

As for `COC1=C[C@]23CCC(=O)N2CCc2cc4c(cc2[C@@H]3[C@@H]1OC(=O)[C@H](C)O)OCO4`, the growth was 10.4% (inactive).

On to `Cc1sc2c(c1C)C(c1ccc(Cl)cc1)=N[C@@H](CC(=O)NCCCCCNC(=O)COc1ccc(C3CCC(=O)NC3=O)cc1)c1nnc(C)n1-2` (stereo partly specified), for which the growth was 17.6% (inactive).

For `N/C(=N\c1nc2ccccc2s1)NC(=O)Nc1ccc(Cl)cc1Cl`, the growth is -53.6% (active).

In the case of `CC1=C(C#N)C2=NNCC(c3ccccc3)=NN2C(c2ccccc2)=C1`, the growth is 103% (inactive).
